The other results are listed elsewhere or left out. The hit rate among all sequences tested is not known here.
Molecular target: furin, P09958
Assay: furin cleavage Z-score vs untreated control; higher = more cleavage, active = 3.5 or more, inactive = 1 or less, 8 variable residues between constant flanks
How it was run: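 Magnetic beads held 8-mer peptides by the N-terminus, each fused to a cDNA oligonucleotide, and purified furin was added for 7.5, 15 or 30 min. Released DNA was sequenced after PCR adapter tagging. The cleavage Z-score is the log count relative to furin-free reactions, lowess-adjusted and divided by median absolute deviation.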
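Also: purified furin at 1:10 enzyme:substrate in 50 mM HEPES pH 7.5.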

Chain of furin, P09958 (P09958 whole entry): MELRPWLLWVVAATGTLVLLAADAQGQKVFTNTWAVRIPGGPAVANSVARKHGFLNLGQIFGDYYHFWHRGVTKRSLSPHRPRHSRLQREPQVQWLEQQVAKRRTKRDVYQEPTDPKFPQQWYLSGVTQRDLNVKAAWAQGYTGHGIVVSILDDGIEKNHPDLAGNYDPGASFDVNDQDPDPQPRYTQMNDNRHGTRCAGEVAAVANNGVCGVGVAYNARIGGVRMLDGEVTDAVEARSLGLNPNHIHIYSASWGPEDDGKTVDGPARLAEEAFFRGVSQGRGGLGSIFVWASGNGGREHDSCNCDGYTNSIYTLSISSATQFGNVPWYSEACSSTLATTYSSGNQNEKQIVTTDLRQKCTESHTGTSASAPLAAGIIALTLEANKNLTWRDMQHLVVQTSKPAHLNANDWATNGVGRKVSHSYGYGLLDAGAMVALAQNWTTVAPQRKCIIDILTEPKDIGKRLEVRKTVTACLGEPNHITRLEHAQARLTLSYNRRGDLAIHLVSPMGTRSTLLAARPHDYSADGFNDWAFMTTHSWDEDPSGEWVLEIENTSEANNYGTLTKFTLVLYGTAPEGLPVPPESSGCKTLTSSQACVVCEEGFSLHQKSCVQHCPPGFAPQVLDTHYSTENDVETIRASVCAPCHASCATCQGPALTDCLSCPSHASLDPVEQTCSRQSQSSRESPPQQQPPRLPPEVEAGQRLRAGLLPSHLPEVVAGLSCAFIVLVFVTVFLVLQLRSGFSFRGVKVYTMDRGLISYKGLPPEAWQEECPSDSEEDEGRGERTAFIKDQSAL

CAVFCCSMSYAGNASASA [HC2007]
furin cleavage Z-score (7.5 min): -1.31 (inactive)
furin cleavage Z-score (15 min): -1.48 (inactive)
furin cleavage Z-score (30 min): -0.762 (inactive)

CAPTPCSGSWAGNASASA [HC1839]
furin cleavage Z-score (7.5 min): -0.934 (inactive)
furin cleavage Z-score (15 min): -0.739 (inactive)
furin cleavage Z-score (30 min): -1.08 (inactive)

CACRPLTDFDAGNASASA [HC390]
furin cleavage Z-score (7.5 min): -1.1 (inactive)
furin cleavage Z-score (15 min): 0.259 (inactive)
furin cleavage Z-score (30 min): -1.94 (inactive)

CANVPCHRPSAGNASASA [HC2321]
furin cleavage Z-score (7.5 min): 0.0675 (inactive)
furin cleavage Z-score (15 min): 0.859 (inactive)
furin cleavage Z-score (30 min): 1.03

CALNTGWLAGAGNASASA [HC377]
furin cleavage Z-score (7.5 min): -0.173 (inactive)
furin cleavage Z-score (15 min): -0.464 (inactive)
furin cleavage Z-score (30 min): 0.636 (inactive)

CASTPCSAKLAGNASASA [HC2554]
furin cleavage Z-score (7.5 min): 0.275 (inactive)
furin cleavage Z-score (15 min): 1.72
furin cleavage Z-score (30 min): 1.78

CANAASLAGTAGNASASA [HC538]
furin cleavage Z-score (7.5 min): 0.915 (inactive)
furin cleavage Z-score (15 min): 0.0856 (inactive)
furin cleavage Z-score (30 min): 0.369 (inactive)

CAVIVGRVVLAGNASASA [HC1001]
furin cleavage Z-score (7.5 min): -0.946 (inactive)
furin cleavage Z-score (15 min): -1.25 (inactive)
furin cleavage Z-score (30 min): -0.791 (inactive)

CAKPMRQQRDAGNASASA [FS-343]
furin cleavage Z-score (7.5 min): 5.15 (active)
furin cleavage Z-score (15 min): 5.86 (active)
furin cleavage Z-score (30 min): 7.03 (active)

CALRRRCQRDAGNASASA [FS-459]
furin cleavage Z-score (7.5 min): 9.61 (active)
furin cleavage Z-score (15 min): 9.12 (active)
furin cleavage Z-score (30 min): 7.39 (active)

CATKRRNQRDAGNASASA [FS-509]
furin cleavage Z-score (7.5 min): 9.77 (active)
furin cleavage Z-score (15 min): 11 (active)
furin cleavage Z-score (30 min): 8.15 (active)

CAFPNRDQRDAGNASASA [FS-652]
furin cleavage Z-score (7.5 min): -0.191 (inactive)
furin cleavage Z-score (15 min): -0.415 (inactive)
furin cleavage Z-score (30 min): -0.133 (inactive)

CALRRRGPGKAGNASASA [FS-2124]
furin cleavage Z-score (7.5 min): -0.105 (inactive)
furin cleavage Z-score (15 min): -1.37 (inactive)
furin cleavage Z-score (30 min): -1.45 (inactive)

CALPVWARPDAGNASASA [HC1303]
furin cleavage Z-score (7.5 min): -0.876 (inactive)
furin cleavage Z-score (15 min): -0.333 (inactive)
furin cleavage Z-score (30 min): -0.285 (inactive)

CALRRVLRRDAGNASASA [FS-56]
furin cleavage Z-score (7.5 min): 4.93 (active)
furin cleavage Z-score (15 min): 4.47 (active)
furin cleavage Z-score (30 min): 5.29 (active)
